# Reference: the supplement of paper PMC10981050
# Values joined by “and” are separate entries in the source; they are usually repeats but may differ in a detail not shown here. Identical values can stand only once. Counter-ions that a name gives are not always drawn.
# Columns and labels:
# Assay in all cases: cell viability relative to vehicle control; higher = less cytotoxic
# Conditions in all cases: 10 µM
# K562 = system: K562
# Outline: (§1)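 Screening covered the Selleck bioactive, kinase and epigenetic probe libraries, less identity-inconsistent compounds, on CRISPR-edited mutant clones and isogenic wild-type clones of four leukaemia lines. Cells, at 2000 per well in 50 µL medium, received a single 10 µM acoustically dispensed dose. After 48 h the supernatant was removed and CellTiter-Glo luminescence was read. Viability was analysed in Genedata Screener as percent of the on-plate vehicle control.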
# MARIMO = system: MARIMO
# Outline: as §1
# MOLM14 = system: MOLM14
# Outline: as §1
# OCI-AML2 = system: OCI-AML2
# Outline: as §1
SMILES,cell viability (K562; SRSF2 genotype: SRSF2 P95H/wt),cell viability (K562; SRSF2 genotype: SRSF2 wt/wt) [%],cell viability (MARIMO; SRSF2 genotype: SRSF2 P95H/wt) [%],cell viability (MARIMO; SRSF2 genotype: SRSF2 wt/wt) [%],cell viability (MOLM14; SRSF2 genotype: SRSF2 P95H/wt) [%],cell viability (MOLM14; SRSF2 genotype: SRSF2 wt/wt) [%],cell viability (OCI-AML2; SRSF2 genotype: P95H/wt) [%],cell viability (OCI-AML2; SRSF2 genotype: wt/wt) [%]
O=C(Nc1ncc(SCCN2CCCC2)s1)[C@]1(c2ccc(S(=O)(=O)C3CC3)cc2)C[C@H]1C1CCCCC1,0.72% and 0.66%,0.58,2.32,11.5,0.59,0.51,0.46,0.55
CNc1cc(-c2cccc(Cl)c2Cl)nc(N)n1,15.8% and 28.9%,29.6,12.2,9.54,9.14,2.78,6,11.5
c1cncc(CN2CCC(n3ncc4c(N5CCOCC5)nc(-c5ccc6[nH]ccc6c5)nc43)CC2)c1,41.8% and 44.3%,51,3.19,6.42,35,25,26.2,29.1
"C=CC(=O)Nc1cccc(Nc2nc(Nc3ccc(N4CCN(C(C)=O)CC4)cc3OC)ncc2C(F)(F)F)c1 [Rociletinib (CO-1686, AVL-301)]",54.5% and 77.9%,68.3,34.9,29.4,6.76,11.9,10.2,19
FC(F)(F)Oc1ccc2nc(-c3ccc(OCCOCCOc4ccc(-c5nc6ccc(OC(F)(F)F)cc6[nH]5)nc4)cn3)[nH]c2c1,52.4% and 53%,56.4,26.9,39.3,50.4,41.3,18.4,24.8
N=C1S/C(=C\c2ccc(-c3ccc4c(c3)C(=O)NC4=O)o2)C(=O)N1c1ccc(Br)cc1 [Bioymifi],95.1% and 88.2%,87.4,99,101,90.1,93.1,96.6,93.1
Cc1cc(C)c(/C=C2\C(=O)Nc3ccccc32)[nH]1 [Semaxanib (SU5416)],102% and 103%,105,88.3,97.4,20,19.8,28.1,39.9
FC(F)(F)c1ccc(/C=C/c2nc(COc3ccc(CCCCn4ccnn4)cc3)co2)cc1 [Mubritinib (TAK 165)],68.1% and 58.5%,56.7,67.2,61.8,70.1,55.5,49.2,47
Cn1cc(-c2ccc3nnc(C(F)(F)c4ccc5ncccc5c4)n3n2)cn1,94.1% and 97.8%,98.8,102,105,96,99.2,86.9,89.6
O=C1Cc2ccccc2N1 [Oxindole],96.9% and 92%,98.4,98.2,103,95,98.9,95.9,105
CC(=O)O[C@]1(C(C)=O)CC[C@H]2[C@@H]3C=C(C)C4=CC(=O)CC[C@]4(C)[C@H]3CC[C@@]21C [Megestrol Acetate],90.8% and 87.5%,86.6,56.5,46.6,84.8,87.6,61.8,73.1
CO/N=C(\C(=O)N[C@@H]1C(=O)N2C(C(=O)O)=C(Cn3ccc(=N)n3CCO)CS[C@H]12)c1csc(N)n1 [Cefoselis sulfate],95.5% and 104%,94,92.6,98,100,101,103,96.8
Oc1c(F)cc(-c2cnccc2-c2ccc(N3CCOCC3)cc2)cc1F,101% and 106%,105,97.5,92.6,75.5,104,120,103
CC(S)C(=O)NCC(=O)O (stereo unspecified) [Tiopronin (Thiola)],111% and 110%,104,105,105,100,105,100,112
Cc1nnc(C(=O)NC(C)(C)c2nc(C(=O)NCc3ccc(F)cc3)c(O)c(=O)n2C)o1 [Raltegravir (MK-0518)],101% and 94.3%,94.6,95.8,103,98.1,93.5,95.4,98
O=c1oc2cc(O)ccc2s1 [Tioxolone],95.7% and 106%,105,103,101,101,103,102,97.4
CS(=O)(=O)Nc1ccc([N+](=O)[O-])cc1OC1CCCCC1,99.4% and 103%,97,102,95.3,94.4,98.8,107,101
O=C(CNc1ccc2ccccc2c1)N/N=C/c1cc(Br)c(O)c(Br)c1O,81.1% and 82.1%,72.8,50.8,65.4,62.3,51.7,49.8,58.5
Nc1ccccc1NC(=O)c1cnccn1,91.8% and 96%,82.8,76.7,90.7,75.5,73.9,81.3,88.3
CCCCCCCCCCCCCCCC(=O)OCC(O)C1OC(=O)C(O)=C1O [L-Ascorbyl 6-palmitate],103% and 102%,98.7,107,121,106,109,103,106
COc1cc(OC)c(/C=C/S(=O)(=O)Cc2ccc(OC)c(NCC(=O)O)c2)c(OC)c1,16.5% and 39%,35.6,5.99,9.46,0.51,0.74,1.32,2.98
CN1CC[C@@H](NC(=O)Nc2ccc(C#N)cc2)C[C@@H]1c1nc2ccccc2[nH]1,98.5% and 104%,107,104,109,98.8,100,98.1,112
